# High-throughput results as filed in PubChem BioAssay.
# The list is not random: actives were taken first. Their share in the collection is about 3.7%.
# GPR7 antagonist – human neuropeptides B/W receptor 1 antagonism; P48145; GPR7-expressing cells, fluorescence antagonist assay; 290,000 compounds, 1.1% hits; inhibition, % at 4.4 µM; in the data active = inhibition above about 16%, passing the limit was not always enough;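 also: cells stimulated with the agonist NPW; 0% = agonist with vehicle and 100% = vehicle without agonist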
# Target sequence (P48145 whole entry, looked up): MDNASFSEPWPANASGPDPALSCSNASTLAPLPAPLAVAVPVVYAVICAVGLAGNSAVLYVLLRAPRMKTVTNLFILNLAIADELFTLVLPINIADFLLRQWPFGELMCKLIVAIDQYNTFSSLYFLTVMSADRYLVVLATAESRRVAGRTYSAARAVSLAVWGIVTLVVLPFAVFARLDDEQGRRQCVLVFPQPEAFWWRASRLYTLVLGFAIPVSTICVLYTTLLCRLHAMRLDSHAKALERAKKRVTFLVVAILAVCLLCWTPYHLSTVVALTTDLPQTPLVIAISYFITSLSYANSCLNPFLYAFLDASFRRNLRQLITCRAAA
# Kir21 block – blocks the mouse Kir2.1 inward-rectifier potassium channel. P35561. HEK293-Kir2.1, FluxOR thallium flux fluorescence; hits give low values. B-score at 10 µM. 310,000 compounds, 0.85% hits;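 active = fluorescence ratio B-score at or below minus 3 SD of library scores, with starting-brightness B-score within 2 SD, cut at about -4.2 in these data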;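 also: channel flux triggered by added potassium and thallium sulfate stimulus; B-score of peak minus minimum fluorescence over baseline after thallium stimulus; more negative B-score means stronger Kir2.1 block with less thallium influx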
# TMEM16A act – activators or potentiators of mouse TMEM16A chloride channel; AID 623877; Q8BHY3; 340,000 compounds, 0.3% hits; HEK293 TMEM16A/YFP-H148Q/I152L, iodide quench fluorescence; hits give low values; B-score at 10 µM;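 active = fluorescence-ratio B-score plate-corrected deviation score at least 3 library SD below zero, with starting fluorescence score within 5 deviations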;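 also: channel opened by trigger with iodide after compound preincubation; score built on the fluorescence ratio of max minus min over baseline; more negative score means more quench and so TMEM16A activation or potentiation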
# CHT inh – inhibitors of human choline transporter CHT | Q9GZV3 | CHT-expressing cells, membrane potential dye, choline response; hits give low values | B-score at 10 µM | 310,000 compounds, 0.86% hits | AID 488975;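 active = B-score over 3 SD under the library average, and starting fluorescence ratio not unusually high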;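 also: choline stimulus applied at its EC90 after an EC20 pre-addition; B-score computed on integrated fluorescence ratio after choline addition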
# CHT PAM – allosteric activators of human choline transporter CHT. CHT-expressing cells, membrane potential dye, choline EC20; hits give high values; LV-AA mutant CHT in HEK293 cells. B-score at 10 µM. 310,000 compounds, 0.49% hits;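 active = initial fluorescence not abnormally high and integrated response B-score, plate-corrected, over 3 SD above library mean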
# TMEM16A inh – blocks the mouse calcium-activated chloride channel TMEM16A; Q8BHY3; normalized B-score (activity score, 25-100; higher = stronger inhibition) at 10 µM; 310,000 compounds, 1.2% hits; HEK293 TMEM16A/YFP iodide influx fluorescence, ionomycin;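 active = ratio plate-corrected score three or more library SD toward inhibition, starting fluorescence score within five deviations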;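 also: score derived from kinetic fluorescence span divided by baseline fluorescence per well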
# The depositor's hits bear a star; i = inactive; nt = no result given.
SMILES,GPR7 antagonist,Kir21 block,TMEM16A act,CHT inh,CHT PAM,TMEM16A inh
CC1CCC(NC(=O)C2c3ccccc3C(=O)N2Cc2cccs2)CC1 (stereo not drawn),11,-2.6,i,i,i,i
CC(C)(C)c1ccc(-c2cn(-c3ccc(Br)cc3)c3[n+]2CCCS3)cc1,56*,-1.3,i,nt,nt,nt
COc1ccc(-c2csc(NC(=O)CSc3nc(C)nc4sc(C(=O)O)c(C)c34)n2)cc1,-4,0.67,i,i,i,i
CN(C)C(=O)c1cc(F)ccc1Sc1cc(Cl)ccc1Cl,-7,-5.8*,i,i,i,i
COc1cc2c(C(=O)NCCCN3CC(C)CC(C)C3)cn(CC(C)C)c(=O)c2cc1OC (stereo not drawn),-10,1.1,i,-5.8*,i,i
CC(CC(=O)N1CCc2ccccc21)S(=O)(=O)c1ccc2c(c1)NC(=O)CO2 (stereo not drawn),7,-0.01,i,i,i,i
COc1ccc(-c2nc(N)ncc2-c2ccccc2)c(O)c1,0,-0.11,i,i,i,i
COc1cccc(NC(=O)c2cccc(N3C(=O)C4C5C=CC(C5)C4C3=O)c2)c1 (stereo not drawn),1,-0.57,i,i,i,25*
Cc1ccc(NC(=O)c2c(Cl)nc3ccccn23)cc1,-11,0.17,-6.1*,i,i,i
COc1cccc(CNc2ccc(S(=O)(=O)Nc3nccs3)cc2)c1O,17*,-1.6,i,i,i,i
C/C(=C\C(=O)c1ccccc1)Nc1ccc(Br)c(Cl)c1,nt,-0.16,i,i,i,25*
CC(C)c1onc(C(=O)NC2CCCCC2)c1[N+](=O)[O-],18*,-0.09,i,i,i,i
O=C(CN1CCCCCCC1)N/N=C/c1ccccc1F,4,0.79,i,i,i,i
Cc1cccc(/C=N/n2c(-c3cc(-c4ccccc4)n[nH]3)n[nH]c2=S)c1,-5,0.57,-6.6*,i,i,i
CCOc1c2ccc(C(=O)NC3CCCc4ccccc43)cc2nn1C (stereo not drawn),9,-0.28,i,i,i,i
COc1ccc2[nH]cc(CCNS(=O)(=O)c3ccccc3)c2c1,11,0.08,i,i,i,i
O=[N+]([O-])c1ccc(-[n+]2ccc3ccccc3c2)c([N+](=O)[O-])c1,nt,-4.7*,i,i,i,i
COc1cc(/C=C2\C(=O)ON=C2c2ccccc2)cc(Cl)c1O,-4,-10*,i,i,i,i
CC(C)NC(=O)CCCc1cn(C)c2ccccc12,-4,1.1,i,i,i,i
FC(F)(F)c1cccc(N2CCN(C(=S)NCC3CCCO3)CC2)c1 (stereo not drawn),-3,0.23,i,i,i,25*
Cc1ccc(S(=O)(=O)NC(=O)c2ccc(-c3ccc(-c4ccccc4)cc3)o2)c(C)c1,-6,0.22,nt,i,i,100*
Cc1ccc2oc(-c3cccc(NC(=O)Cn4cnc5c(=O)n(C)c(=O)n(C)c54)c3)nc2c1,-4,-2.7,nt,i,i,100*
COc1cc(OC)cc(C(=O)Nc2ccc(NC(=O)c3ccco3)c(Cl)c2)c1,25*,0.17,i,i,i,i
O=C(c1ccc(COc2ccc(Cl)cc2)o1)N1CCN(Cc2ccc3c(c2)OCO3)CC1,-12,-1.3,i,i,i,25*
O=C(Cn1ncc2c([nH]c3ccccc32)c1=O)N1CCN(c2ccccn2)CC1,-9,-0.68,i,i,i,i
SMILES,GPR7 antagonist,Kir21 block,TMEM16A act,CHT inh,CHT PAM,TMEM16A inh
CC[C@](C)(O)c1cc2ccccc2c(=O)o1,nt,nt,i,nt,nt,nt
Cc1onc(-c2c(F)cccc2Cl)c1C(=O)Nc1nnc(C(F)(F)F)s1,1,0.73,i,-8.7*,i,i
CCOc1ccc(CCNC(=O)C2CSC3(C)CCC(=O)N23)cc1OCC (stereo not drawn),-15,-0.12,i,i,i,i
Oc1[nH]c2ccccc2c1C1=NCCCCC1,5,1.9,i,i,i,i
O=C(CCl)N(c1ccccc1)c1c[nH]c2ccccc12,1,-0.22,i,i,i,i
Cc1ccc(CSc2nnc([C@@H]3CCCN3C(=O)OC(C)(C)C)o2)cc1,-18,-7.1*,i,i,i,i
COc1ccc(F)cc1S(=O)(=O)N1CCN(c2ccccn2)CC1,-2,-0.89,i,i,i,i
Cc1ccc(C2CC(=O)C=C(O)C2)cc1 (stereo not drawn),-1,-0.99,i,i,i,100*
COc1cc(CNC2CCCCCCC2)cc(Br)c1OCC#N,21,-4.8*,i,i,i,i
O=C(NC1CC1)C(=O)c1c(-c2ccccc2)[nH]c2ccccc12,-11,0.65,-7.5*,i,i,i
O=C(OCCc1cc2ccccc2c(=O)o1)N1CCOCC1,nt,nt,i,nt,nt,nt
Cc1cn2c(N)c(C=C3C=C(Cl)C(=O)C(Cl)=C3)c(=O)nc2s1,2,-7.3,-6.8*,nt,nt,nt
Cc1ccc(C(=O)OCC(=O)c2ccc(S(=O)(=O)N3CCCCC3)cc2)o1,nt,-1.4,i,i,i,i
CC1CC(C)CN(CCC(=O)Nc2ccc(Br)cc2)C1 (stereo not drawn),-10,-1.4,i,i,i,i
